Compounds with a hit are over-represented: about 0.5% of the library has one in this group of screens.
Tat export inh: E. coli Tat transport inhibition; AID 488895; inhibition, % at 10 µM; 340,000 compounds, 0.036% hits; E. coli MC4100 TorA-mCherry Tat export, fluorescence;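 active means mean replicate inhibition at least 50% and at least half of replicates individually reaching 50%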;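 further: exported cargo escapes ClpAP degradation while cytoplasmic cargo is degraded and loses fluorescence; 0% = median of neutral control wells and 100% = median of NaSCN control wells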
phage Ecoli inh: E. coli growth loss with phage present; 360,000 compounds, 0.26% hits; inhibition, % at 11.9 µM; AID 651602; growth absorbance; in the data active means inhibition above about 11%
AddAB inh: less growth of phage-infected E. coli with AddAB; E. coli expressing H. pylori AddAB, absorbance growth; inhibition, % at 11.9 µM; 330,000 compounds, 0.29% hits; in the data active means inhibition above about 12%;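 further: 0% = vehicle wells of infected cells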
E coli growth-1: bacterial growth inhibition, counter-screen for AddAB inhibitors | inhibition, % at 11.9 µM | E. coli V3065 growth, OD600 absorbance, 18 h | 330,000 compounds, 0.27% hits;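 active means inhibition above the campaign's mean inhibition across all tested compounds plus 3 SD, cut at about 9.9% in these data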;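 further: uninfected addAB+ strain grown without phage in ampicillin broth; 0% = DMSO wells and 100% = ciprofloxacin 0.95 µg/ml wells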
E coli growth-2: inhibitors of Escherichia coli growth. OD600, 23 h; hits give low values. OD600 absorbance (no concentration beside the values). 330,000 compounds, 0.21% hits;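 active means OD600 absorbance below the run mean of sample wells minus 3.6 SD, in any replicate, cut at about 0.56 in these data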
An asterisk follows results filed as active.

For CCCCCCCCCCCCCCCC[n+]1ccc(C(N)=O)cc1 the results were Tat export inh 51*, phage Ecoli inh 5, AddAB inh -1, E coli growth-1 -3 and E coli growth-2 0.32*.
For O=C(O)COc1ccccc1C(Nc1cccnc1)c1cc(Cl)c2cccnc2c1O (configuration not stated) the results were Tat export inh 11 and E coli growth-2 0.65.
O=C(Nc1cccnc1)c1ccc(NS(=O)(=O)c2cccc([N+](=O)[O-])c2)cc1 was read as Tat export inh -2, phage Ecoli inh 1, AddAB inh -3, E coli growth-1 0 and E coli growth-2 0.31*.
CN(C)S(=O)(=O)c1ccc(NC(=O)c2ccc(Br)o2)cc1 was read as Tat export inh -1, AddAB inh 7, E coli growth-1 9.8* and E coli growth-2 0.64.
`Cc1cc(C)nc(SCC(=O)Nc2ccc(N3CCOCC3)cc2)n1` gave Tat export inh -2, phage Ecoli inh 3, AddAB inh 5, E coli growth-1 1 and E coli growth-2 0.68.
Screening Cc1ccc(NC(=O)Nc2ccno2)cc1 returned phage Ecoli inh 7, AddAB inh 2, E coli growth-1 2 and E coli growth-2 0.45*.
C#CCNC(=O)C1=CC(c2cn(C(C)=O)c3ccccc23)CC(OCCCCO)O1 (configuration not stated) was read as E coli growth-2 0.7.
Screening Oc1c(Cl)cc(CN2CCCCC2)c2cccnc12 returned Tat export inh -1, AddAB inh 8 and E coli growth-1 11*.
CC1c2cccc(O)c2C(=O)C2C(=O)C3(O)C(=O)C(C(N)=O)C(=O)C(N(C)C)C3C(O)C21 (configuration not stated) was read as E coli growth-2 0.068*.
`Cc1cccc(C(=O)CC(=O)c2cc(Cl)ccc2O)c1` gave Tat export inh 3, AddAB inh -5, E coli growth-1 -3 and E coli growth-2 0.47*.
CCCCCN=C(N)NN=Cc1c[nH]c2ccc(OC)cc12 was read as E coli growth-2 0.059*.
COCCn1c(SCC(=O)NCc2ccc3c(c2)OCO3)nnc1C(C)C was read as Tat export inh -6, phage Ecoli inh 1, AddAB inh 2, E coli growth-1 -2 and E coli growth-2 0.66.
Screening CC(=O)Nc1ccc(C(=O)CCl)cc1 returned Tat export inh -17, phage Ecoli inh 3, AddAB inh -1, E coli growth-1 -1 and E coli growth-2 0.41*.
CCOC(=O)N1CCN(Cc2ccc(O)c3ncccc23)CC1 was read as phage Ecoli inh 8, AddAB inh 2, E coli growth-1 3 and E coli growth-2 0.75.
`O=C(NN=Cc1ccc([N+](=O)[O-])o1)c1ccc(O)cc1` gave E coli growth-2 0.41*.
O=C(CC(=O)c1cc(Cl)ccc1O)c1ccccc1 was read as Tat export inh -14, phage Ecoli inh -3, AddAB inh -3, E coli growth-1 -2 and E coli growth-2 0.48*.
Screening Cc1cc(Cl)c2ccc3ccccc3c2n1 returned Tat export inh -2, phage Ecoli inh 3, AddAB inh 0, E coli growth-1 0 and E coli growth-2 0.69.
`Cc1ccc(-c2cc(C(=O)Nc3ccncc3)c3ccccc3n2)cc1` gave Tat export inh 2, phage Ecoli inh 3, AddAB inh -1, E coli growth-1 1 and E coli growth-2 0.71.
Screening O=C(Cn1ccccc1=S)c1ccc(Cl)c(Cl)c1 returned phage Ecoli inh 3, AddAB inh 8, E coli growth-1 3 and E coli growth-2 0.62.
S=C(NCc1ccc(Cl)cc1)Nc1ccccc1 was read as Tat export inh -10, phage Ecoli inh 5, AddAB inh 0, E coli growth-1 0 and E coli growth-2 0.67.
Screening O=C(/C=C1\C(=O)Nc2ccccc21)/C=C1\C(=O)Nc2ccccc21 returned Tat export inh 2, phage Ecoli inh -1 and E coli growth-2 0.51*.
O=C(C(Cc1ccccc1)NS(=O)(=O)c1ccc(Cl)cc1)N1CC[C@@]2(O)CCCCC2C1 (some centres not stated) was read as E coli growth-2 0.69.
`Cc1ccc(C(=O)NCCN2C3=NCC(C(C)C)N3CC2Cc2ccc(O)cc2)cc1Br` (configuration not stated) gave E coli growth-2 0.69.
Screening CC(CC(=O)Nc1ccccn1)=NNC(=O)c1ccccc1 returned E coli growth-2 0.71.
O=[N+]([O-])c1ccc(C=Nc2cccc3ccccc23)s1 was read as Tat export inh 4, AddAB inh -1, E coli growth-1 -1 and E coli growth-2 0.51*.
FC(F)(F)c1cc(CCN2CCNCC2c2ccccc2)cc(C(F)(F)F)c1 (configuration not stated) was read as E coli growth-2 0.62.
CCOC(=O)C1C2COc3ccc(Cl)cc3C2N2C(=O)c3ccc(Cl)cc3NC(=O)[C@@]12C (some centres not stated) was read as E coli growth-2 0.71.
`O=C(CCN1CCOCC1)c1ccccc1` gave Tat export inh -30, phage Ecoli inh 2, AddAB inh 6, E coli growth-1 -2 and E coli growth-2 0.62.
For O=C1C=C(NCc2ccccc2)c2ccccc2C1=O the results were Tat export inh -24, phage Ecoli inh 4 and E coli growth-2 0.47*.
For NC(=S)n1[nH]c(-c2ccc([N+](=O)[O-])cc2)c(N=Nc2ccc(O)cc2)c1=O the results were Tat export inh -8, phage Ecoli inh 5, AddAB inh 11, E coli growth-1 17* and E coli growth-2 0.7.
OCCC1CC(O)C(O)[C@@]2(Cc3ccccc3O2)O1 (some centres not stated) was read as E coli growth-2 0.67.
`CCn1cc(C(=O)OCC(=O)Nc2c(C)cccc2C)c(=O)c2ccc(C)nc21` gave Tat export inh -1, phage Ecoli inh 4, AddAB inh 3, E coli growth-1 4 and E coli growth-2 0.49*.
`CC(C)c1nc(CN(C)C(=O)NC(C(=O)NC(Cc2ccccc2)CC(O)C(Cc2ccccc2)NC(=O)OCc2cncs2)C(C)C)cs1` (configuration not stated) gave E coli growth-2 0.72.
`CCCCCCCCC(=O)N1CCN(c2cc3c(cc2F)c(=O)c(C(=O)O)cn3CC)CC1` gave Tat export inh 8, phage Ecoli inh 0, AddAB inh -1, E coli growth-1 3 and E coli growth-2 0.42*.
Screening CCC(=O)c1cn(C(=CC(=O)OC(C)(C)C)CCC(OC)OC)cc1CC returned E coli growth-2 0.64.
`OCCC1CC(O)C(O)[C@@]2(Cc3ccccc3CO2)O1` (some centres not stated) gave E coli growth-2 0.68.
Cc1ccc(S(=O)(=O)Nc2cccnc2Oc2ccc(Cl)cc2)cc1 was read as Tat export inh 2, phage Ecoli inh -1, AddAB inh 3, E coli growth-1 2 and E coli growth-2 0.68.
For O=C(Nc1ccccc1)Nc1ccc2nnsc2c1 the results were Tat export inh -5, phage Ecoli inh 9, AddAB inh 8, E coli growth-1 6 and E coli growth-2 0.4*.
